Compound activity deposited in PubChem BioAssay by SRMLSC.
Spn DPM-DC inh: blocks S. pneumoniae diphosphomevalonate decarboxylase | AID 556 | purified DPM-DC, PK/LDH coupled NADH fluorescence | 0.49% of 65,000 active | calls only at 10 µM;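 active = the 320 compounds with the highest percent inhibition in the single-dose primary screen, excluding strongly autofluorescent ones, cut at about 32% in these data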;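 note: kinetic rate of NADH fluorescence loss reporting ADP formed by the decarboxylase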
NADH enzymes: inhibitors of enzymes used to reach an NAD/NADH endpoint; coupled PK/LDH NADH assays, four targets; IC50, µM (series often up to 10 µM), for inactives: at the highest dose inhibition; 0.02% of 65,000 active;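 active = single-dose screening hits from any of four coupled enzyme assays that gave an IC50 when retested across doses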;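 note: the DPM-DC format reads NADH fluorescence rather than 340 nm absorbance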
Spn MK inh: inhibitors of Streptococcus pneumoniae mevalonate kinase; inhibition, % at 10 µM; 0.48% of 65,000 active; purified MK, PK/LDH-coupled NADH absorbance 340 nm;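 active = ranked among the strongest by inhibition in the single 10 µM screen, a fixed top-ranked set picked for dose follow-up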
Autofluor 339: intrinsic fluorescence of library compounds, ex339/em460 – biochemical, MLSMR library, data from DPM-DC assay, artefact control, profiling panel; 5.5% of 65,000 active; fluorescence fold increase at 10 µM; compound autofluorescence, ex339/em460 nm, NADH buffer; stronger effect = higher value; 1 = no-compound wells, NADH background;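 active = at 10 µM, mean starting fluorescence two-fold or more over control wells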;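 note: signal is the first read of a kinetic run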
Spn PMK inh: S. pneumoniae PMK inhibition; inhibition, % at 10 µM; AID 539; 0.49% of 65,000 active; purified PMK, PK/LDH-coupled NADH absorbance 340 nm;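 active = top-ranked compounds by inhibition in the single 10 µM screen, taking a fixed number of the strongest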;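 note: 0% = full reaction with DMSO carrier and 100% = background rate without enzyme reaction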
Abs 340nm: compounds absorbing at 340 nm; compound absorbance at 340 nm, fold over control; fold change at 10 µM; 65,000 tested, under 10 active; AID 708;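 active = at 10 µM dose, initial 340 nm absorbance at least 2 fold that of control wells; inactive = change under 2 fold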;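 note: initial absorbance extrapolated from kinetic A340 decline of NADH oxidation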
* marks the source's active call; other numbers are inactive results. Sampled rows, rich in hits. Any-hit rate of the full collection: about 6.5%.

For CCN(CC)S(=O)(=O)c1ccc(NC2c3ccccc3C(=O)N2Cc2ccc3c(c2)OCO3)cc1 (centres undefined) the results were Spn DPM-DC inh inactive, NADH enzymes 2.0%, Spn MK inh 6.0, Autofluor 339 1.07, Spn PMK inh 0.0 and Abs 340nm 1.03.
COc1ccccc1Cn1c2nc3ccccc3nc2c2c(=O)n(CC(C)C)cnc21 was read as Spn DPM-DC inh inactive, NADH enzymes 4.0%, Spn MK inh 8.0, Autofluor 339 1.14, Spn PMK inh 0.0 and Abs 340nm 1.03.
COc1ccc(NC(=O)c2cc(-c3ccccc3OC)on2)cc1 was read as Spn DPM-DC inh inactive, NADH enzymes 20.0%, Spn MK inh 48.0*, Autofluor 339 1.07, Spn PMK inh 11.0 and Abs 340nm 1.01.
`COn1c(SC2CCCCC2)nc2ccccc2c1=O` gave Spn DPM-DC inh inactive, NADH enzymes 3.0%, Spn MK inh 6.0, Autofluor 339 1.14, Spn PMK inh 2.0 and Abs 340nm 1.02.
Screening CC1(C)Cc2c(sc3nc(SCC#N)n(C4CCCCC4)c(=O)c23)CO1 returned Spn DPM-DC inh inactive, NADH enzymes 3.0%, Spn MK inh 8.0, Autofluor 339 1.04, Spn PMK inh 0.0 and Abs 340nm 1.04.
O=C(NCc1ccco1)c1cnc2n(c1=O)CCS2 was read as Spn DPM-DC inh inactive, NADH enzymes 3.0%, Spn MK inh 1.0, Autofluor 339 1.01, Spn PMK inh 3.0 and Abs 340nm 1.01.
CN(C)C(=O)Nc1cnc2ccccc2c1 was read as Spn DPM-DC inh active, NADH enzymes 13.0%, Spn MK inh 0.0, Autofluor 339 0.59, Spn PMK inh 0.0 and Abs 340nm 1.04.
C=CCN(CC=C)c1nc2ccccc2nc1C(C#N)C(=O)OC(C)C (centres undefined) was read as Spn DPM-DC inh inactive, NADH enzymes 3.0%, Spn MK inh 4.0, Autofluor 339 1.9, Spn PMK inh 3.0 and Abs 340nm 1.04.
Screening O=C1NC(c2ccc3c(c2)OCO3)Oc2ccccc21 (centres undefined) returned Spn DPM-DC inh inactive, NADH enzymes 4.0%, Spn MK inh 12.0, Autofluor 339 1.26, Spn PMK inh 0.0 and Abs 340nm 1.02.
`Cc1csc2nc3ccccc3c(=O)n12` gave Spn DPM-DC inh inactive, NADH enzymes 6.0%, Spn MK inh 5.0, Autofluor 339 2.02*, Spn PMK inh 4.0 and Abs 340nm 1.
Screening CCOc1nc(-c2ccc(OC)cc2)ccc1-c1noc(-c2cccnc2)n1 returned Spn DPM-DC inh inactive, NADH enzymes 10.0%, Spn MK inh 10.0, Autofluor 339 1.87, Spn PMK inh 9.0 and Abs 340nm 1.04.
For NC(=O)CCN(Cc1ccccc1)S(=O)(=O)c1ccccc1 the results were Spn DPM-DC inh inactive, NADH enzymes 11.0%, Spn MK inh 5.0, Autofluor 339 1.08, Spn PMK inh 28.0* and Abs 340nm 1.
For CCOC(=O)c1nc(-c2ccccc2)oc1N(C)C the results were NADH enzymes 5.0%, Spn MK inh 0.0, Autofluor 339 4.88*, Spn PMK inh 9.0 and Abs 340nm 1.1.
`O=c1c2ccccc2nc2n1CCCCN2` gave NADH enzymes 6.0%, Spn MK inh 3.0, Autofluor 339 3.83*, Spn PMK inh 9.0 and Abs 340nm 1.07.
For CC1=C(C(=O)OC(C)C)C(c2cccnc2)C2=C(CCCC2=O)N1 (centres undefined) the results were NADH enzymes 4.0%, Spn MK inh 7.0, Autofluor 339 2.25*, Spn PMK inh 0.0 and Abs 340nm 1.08.
Screening COC(=O)c1[nH]c2ccc(C)cc2c1NC(=O)CN1CCCCC1C (centres undefined) returned Spn DPM-DC inh inactive, NADH enzymes 11.0%, Spn MK inh 8.0, Autofluor 339 2.29*, Spn PMK inh 11.0 and Abs 340nm 1.05.
`Cc1sc2nc3n(c(=O)c2c1C)Cc1ccccc1-3` gave NADH enzymes 7.0%, Spn MK inh 3.0, Autofluor 339 3.74*, Spn PMK inh 10.0 and Abs 340nm 1.12.
Screening COc1cc(NC(=O)CCCC(=O)OCC(F)(F)C(F)F)nc(OC)n1 returned Spn DPM-DC inh inactive, NADH enzymes 4.0%, Spn MK inh 8.0, Autofluor 339 1.09, Spn PMK inh 4.0 and Abs 340nm 1.02.
